For 89 molecules, Potency results are on record in PubChem BioAssay AID1347416 (National Center for Advancing Translational Sciences (NCATS), 2020).

Structures are written as SMILES. In all, about 4,100 compounds went through this assay and about 1,600 (39%) were called active. Another 25% or so got no clear call; they are omitted. The call rests on the fitted dose curve; in most records, active means well fitted inhibition curve with a large enough effect; inconclusive means small, poorly fitted or top-dose-only effect; inactive means no such curve, though single readings can be large or run the other way. This is one part of the list.
Potency means the concentration at half of the fitted maximal effect.

The nature of the assay: qHTS Validation assay for Inhibitors of Plasmodium falciparum Dd2 growth in vitro. Further: nearly all actives have a fitted effect of over 70% in size. Particulars: P. falciparum Dd2 in RBCs, SYBR Green growth, 72 h; series mostly up to 28.7 µM. In short, it runs like this: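 P. falciparum Dd2-infected red blood cells (2.5% hematocrit, 0.3% parasitemia) grown 72 h at 37 °C under 5% O2 with compounds in a titration, 29 uM to 0.5 nM final. Growth read as SYBR Green-1 fluorescence after ~16 h lysis; artesunate 300 nM as positive control.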
(qHTS replaces the single test concentration by a dilution series.)
In the case of `CC(=O)N1CCCC(c2nn(C)c(=O)n2C2CCCC2)C1` (centres undefined), the Potency entry was “inactive”.

`CCCS(=O)(=O)N1C[C@@H](COC)[C@H](c2nc(C)no2)C1`: the Potency entry is “inactive”.

Turning to `CC(=O)Nc1cccc(C(=O)N2CCC3(CC2)N=C(c2ccc(C)cc2)NO3)c1`, the Potency is 0.842 µM (active).

On to `Cc1ccc(OCc2nc(C3CN(C(=O)c4ccc5nc[nH]c5c4)C3)no2)cc1`, for which the Potency entry is “inactive”.

Regarding `Cc1sc(NC(=O)c2ccco2)c(C(c2cccnc2)N2CCC(C)CC2)c1C` (centres undefined), the Potency was 5.31 µM (active).

`COc1cccc(OCCn2cc(C(=O)c3ccco3)c3ccccc32)c1`: the Potency result is “inactive”.

`COc1cc(NC(=O)CSc2nc(-c3ccccc3)no2)cc(OC)c1`: the Potency was 2.37 µM (active).

For the molecule `Cc1ccc(-c2cc(C(F)(F)F)n3ncc(C(=O)N4CCCCC4c4cccnc4)c3n2)cc1` (centres undefined), the Potency is 1.88 µM (active).

Consider `CCc1ccc(N=C2NC(=O)CC(C(=O)Nc3ccc(OC)cc3)S2)cc1` (centres undefined), for which the Potency result was “inactive”.

Consider `CCn1cc(C(=O)O)c(=O)c2cnc(N3CCN(C(=S)Nc4ccccc4)CC3)nc21`, for which the Potency is 3.76 µM (active).

For the molecule `O=S(=O)(Nc1cc2nc3ccccc3nc2n1Cc1ccccc1)c1ccc(Cl)cc1`, the Potency was 1.19 µM (active).

On to `CCCC(=O)NC(c1ccc(C(C)C)cc1)c1ccc2cccnc2c1O` (centres undefined), for which the Potency was 13.3 µM (active).

For `CCCCc1c(C)c(C#N)c2nc3ccccc3n2c1Nc1c(C)n(C)n(-c2ccccc2)c1=O`, the Potency was 2.66 µM (active).

Regarding `Cc1ccc(Cn2c(C3CCN(C(=O)c4ccc(C(F)(F)F)cc4)CC3)n[nH]c2=O)cc1`, the Potency result was “inactive”.

For `COc1ccc(C(O)(CCC(C)C)C(CN2CCOCC2)c2ccccc2)cc1` (centres undefined), the Potency was 5.31 µM (active).

As for `Cc1nn(-c2ccccc2)nc1C(=O)Oc1cc(C(F)(F)F)nn1-c1ccccc1`, the Potency result is “inactive”.

`Cc1cc(Nc2sc(C(=O)c3ccc(F)cc3)c(N)c2C(=O)Nc2ccc(F)cc2)ccc1Cl`: the Potency is 0.75 µM (active).

In the case of `O=C(O)c1ccc(C2SCC(=O)N2Cc2ccco2)cc1` (centres undefined), the Potency result was “inactive”.

In the case of `CC(C)c1ccccc1NC(=O)CSc1nnc(COc2ccccc2Cl)o1`, the Potency result was “inactive”.

Take `C=CCOC(=O)C1=C[C@@H](c2ccc(C(F)(F)F)cc2)[C@H](CCCO)[C@@H](OCC)O1`: the Potency is 7.5 µM (active).

On to `Cc1cn2nc(C(=O)N3CCC(C(=O)NCCc4ccccc4)CC3)cc2c(=O)[nH]1`, for which the Potency entry was “inactive”.

`O=C1[C@H]2CN(Cc3cc(F)ccc3F)C[C@H]2C(=O)N1Cc1ccc2c(c1)OCO2`: the Potency result was “inactive”.

For `CCn1c(N2CCC(C)CC2)nc2c1c(=O)n(C)c(=O)n2C`, the Potency was 5.96 µM (active).

For `Cc1ccccc1NC(=O)c1c(NC(=O)c2cccs2)sc2c1CCC(C)C2` (centres undefined), the Potency entry is “inactive”.

`CCOc1ccccc1CN1CCCN(Cc2ccncc2)C(c2ccccc2)CC(=O)NCC1` (centres undefined): the Potency is 6.68 µM (active).

For `Cc1nnc2c(N3CCN(c4ccccc4)CC3)nc3ccc(C(=O)c4ccccc4)cc3n12`, the Potency is 0.842 µM (active).

Consider `COc1cccc(-c2ccc3c(n2)CNC(=O)CO3)c1`, for which the Potency result was “inactive”.

With `CCCCN1C(=O)c2[nH]nc(-c3ccccc3O)c2C1c1ccc(OCc2ccccc2)cc1` (centres undefined), the Potency was 5.96 µM (active).

`CN(C)c1cc(N2CCCC(NC(=O)c3ccsc3)C2)ncn1` (centres undefined): the Potency result is “inactive”.

As for `CCc1ccc(S(=O)(=O)Nc2cc(-c3cn4ccccc4n3)ccc2C)cc1`, the Potency entry is “inactive”.

With `COc1cccc(CC(=O)N2CCCn3nc(C)c(-c4ccccc4OCc4ccccc4)c32)c1`, the Potency was 9.44 µM (active).

Turning to `CC(C)OCc1cc(CN2CCN(c3cccc(C(F)(F)F)c3)CC2)c(O)c2ncccc12`, the Potency was 6.68 µM (active).

With `CC(C)c1ccccc1OCC(O)CN(CC(O)COc1cccc2ccccc12)C(C)C` (centres undefined), the Potency is 2.37 µM (active).

Take `CN(C)c1cc[n+](Cc2ccccc2)cc1`: the Potency is 10.6 µM (active).

In the case of `O=C(Nc1ccccc1OCc1cc(=O)n2ccccc2n1)Nc1ccccc1C(F)(F)F`, the Potency result is “inactive”.

Consider `CCOC(=O)c1cc(C)n(CC2CCC(C(=O)Nc3cccc(Cl)c3)CC2)c1C` (centres undefined), for which the Potency is 8.41 µM (active).

Consider `CC1CCN(c2nc3c(S(=O)(=O)c4ccccc4)nnn3c3ccc(Cl)cc23)CC1`, for which the Potency was 2.66 µM (active).

Turning to `Cc1nc2sc(C(=O)Nc3ccc(F)cc3)c(N)c2c(-c2ccc(Br)cc2)c1C(=O)Nc1ccc(Cl)cc1`, the Potency is 8.41 µM (active).

In the case of `Cc1cc(C)c(S(=O)(=O)Nc2cc(-c3cn4ccccc4n3)ccc2C)cc1C`, the Potency entry is “inactive”.

Regarding `COc1cnc(-c2ccccn2)nc1Sc1ccc(Cl)cc1`, the Potency is 5.96 µM (active).

Turning to `COc1cc2nc(NCCc3cccc(C)c3)n3nc(-c4ccccc4)nc3c2cc1OC`, the Potency is 0.842 µM (active).

As to `CCCn1cnnc1CNC(=O)CC1C(=O)NCCN1Cc1ccoc1` (centres undefined), the Potency entry was “inactive”.

Consider `Cc1nc2ccc(NC(=O)c3cc(S(=O)(=O)N(C)c4ccccc4)ccc3Cl)cc2s1`, for which the Potency is 0.842 µM (active).

As to `Cc1nc(N2CCCC3(CN(C)C(=O)O3)C2)cc(-n2cccn2)n1` (centres undefined), the Potency result is “inactive”.

Regarding `Cc1nccn1C1(C(=O)O)CCN(Cc2ccc(-c3ccn[nH]3)o2)CC1`, the Potency entry was “inactive”.

Consider `C=C(C)COc1ccc(-c2n[nH]c(C)c2-c2ccccc2)c(O)c1`, for which the Potency is 4.73 µM (active).

Turning to `CN(C)C(=O)c1ccc(N2CCC(NCCC3=CC[C@H]4C[C@@H]3C4(C)C)CC2)cc1`, the Potency result is “inactive”.

Regarding `CCOCCCNC(=O)CN1C(=O)c2c(c3ccccc3n2C)C1c1ccc(OC)cc1` (centres undefined), the Potency entry is “inactive”.

For the molecule `Cc1cccc(Oc2nc(-c3ccncc3)nc3ccccc23)c1`, the Potency was 7.5 µM (active).

As for `CN1CC2(CCCN(CC3CC3)C2)c2cc(C(=O)NCCOc3ccccc3)ccc21` (centres undefined), the Potency was 17.2 µM (active).

Take `O=C(Cn1cc(-c2nnnn2-c2ccc(Cl)cc2)c(=O)c2ccccc21)c1ccccc1`: the Potency entry is “inactive”.

`CCCS(=O)(=O)N1CC(=O)N(c2cccc(F)c2)C(C)(C(=O)NC2CCCCCC2)C1` (centres undefined): the Potency entry is “inactive”.

For `CCOc1ccc(-n2c(SCC(N)=O)nc3sc4c(c3c2=O)CCN(C)C4)cc1`, the Potency is 15 µM (active).

On to `CCn1nc(C)c(-c2cc(C(=O)N3CCc4nc5cc(-c6ccccc6)[nH]n5c(=O)c4C3)no2)c1C`, for which the Potency result is “inactive”.

Regarding `O=C(c1nc(-c2cccc(C(F)(F)F)c2)c2cnccn12)N1CCCC1`, the Potency is 10.6 µM (active).

In the case of `O=C(NC1CC1)c1ccc(CSCc2cccc(F)c2)o1`, the Potency is 8.41 µM (active).

Regarding `CCOc1cccc(CN2C[C@@H]3C(=O)N(CCN4CCc5ccccc5C4)C(=O)[C@@H]3C2)c1`, the Potency result was “inactive”.

Turning to `Cn1cc(-c2cccc(CO)c2)c2nc(COc3ccc(Cl)cc3)cn2c1=O`, the Potency result was “inactive”.

In the case of `CCn1c(CO)nnc1C1CC(NC(=O)c2cnc3sccn3c2=O)C1` (centres undefined), the Potency entry is “inactive”.

As to `COc1ccc(C(=O)Nc2nc3c(s2)C[C@@H]2[C@](C)(CO)[C@H](O)CC[C@@]2(C)[C@@H]3CC(=O)NCc2ccco2)cc1`, the Potency is 2.66 µM (active).

In the case of `COc1ccc(C)cc1N(C(=O)COc1cccc(F)c1)c1nc2ccccc2s1`, the Potency is 5.96 µM (active).

`COc1ccc(-c2noc(-c3cccn3CC(=O)NC3CCCCC3)n2)cc1F`: the Potency entry is “inactive”.

As to `CCCc1noc(-c2cn(C3CCN(C(=O)c4ccc(OC)cc4C)CC3)nn2)n1`, the Potency result is “inactive”.

In the case of `Cc1ccc(C)c(CN2C(=O)c3ccccc3S(=O)(=O)c3ccc(C(=O)NCCc4ccc(Cl)cc4)cc32)c1`, the Potency is 7.5 µM (active).

On to `CC(NCc1ccccc1)c1ccccc1O` (centres undefined), for which the Potency is 5.31 µM (active).

Regarding `CC(C)c1noc(-c2cccn3c(CNC(=O)c4cc(F)ccc4Cl)nnc23)n1`, the Potency entry was “inactive”.

On to `CN1CCCCC(CC(=O)NCCc2ccccc2)C1=O` (centres undefined), for which the Potency result is “inactive”.

For the molecule `CC(C)c1cccc(NC(=O)C2CCN(C(=O)c3ncn4c3COC(c3ccccc3)C4)CC2)c1` (centres undefined), the Potency entry was “inactive”.

Take `COc1ccc(/C=C/C(=O)Nc2ccc3nc4c(c(Nc5ccccc5OC)c3c2)CCCC4)cc1`: the Potency is 3.35 µM (active).

As for `COc1ccc(-c2nc3scc(CCNC(=O)c4cccc(Br)c4)n3n2)cc1`, the Potency result is “inactive”.

For `COc1cc2nc(NCCC(C)C)n3nc(-c4ccccc4)nc3c2cc1OC`, the Potency was 0.422 µM (active).

As to `COc1cccc(S(=O)(=O)N2CCC3(CC2)C(OC)C(=O)N3c2cccc(F)c2)c1` (centres undefined), the Potency entry is “inactive”.

With `Cc1ccc(C2=CC(c3ccc(Cl)cc3)n3nc(-c4ccc(C)cc4)nc3N2)cc1` (centres undefined), the Potency is 1.68 µM (active).

With `CC(=O)N(C)C1CCCc2ccccc21` (centres undefined), the Potency result is “inactive”.

Regarding `COc1ccc(CN2CCCCCNC(=O)CC2c2ccccc2)cc1Cn1ccnc1` (centres undefined), the Potency is 9.44 µM (active).

As to `COC(=O)[C@H](Cc1ccc(OC)cc1)NC(=O)[C@H]1CN(C(=O)Nc2ccccc2)CCN1C(=O)NC(C)C`, the Potency entry is “inactive”.

`COc1ccc2nc(C[C@@H]3C[C@@H](C(C)C)[C@H](CNCc4ccccc4OC)C=C3C)[nH]c2c1`: the Potency is 9.44 µM (active).

Turning to `Cc1ccc(-c2[nH]n3c(=O)c4c(nc3c2C)CCCC4)cc1`, the Potency is 2.99 µM (active).

As for `Cc1ncc(CO)c(/C=N/NC(=O)c2ccc(O)cc2)c1O`, the Potency result was “inactive”.

`Cc1ccc(C(=O)N2CCCn3cc(-c4cccc(C#N)c4)nc32)cc1`: the Potency result was “inactive”.

Consider `COCCOCC1(CNC(=O)c2cnccn2)C[C@@H](O)[C@@H](O)C1` (some centres undefined), for which the Potency result was “inactive”.

As to `CN(CCNC(=O)c1cc2c(-c3ccccc3F)nn(C)c2s1)C1CCCCC1`, the Potency was 5.96 µM (active).

Take `Cc1noc(-c2cccn3c(CNC(=O)c4cccc(N(C)C)c4)nnc23)n1`: the Potency result was “inactive”.

As for `O=C1NC(=NC2CCCCC2)C2(CCN(Cc3ccc(F)cc3)C2)N1c1cc(F)cc(F)c1` (centres undefined), the Potency was 4.22 µM (active).

Take `COC(=O)c1ccc(NC(=O)CSc2nc3cc4ccccc4cc3[nH]2)cc1`: the Potency result is “inactive”.

Consider `O=C(CCc1cc(Cl)no1)N1CCc2nc3cc(-c4ccccc4)[nH]n3c(=O)c2C1`, for which the Potency entry is “inactive”.

Turning to `C#CCN(C)C(=O)C[C@@H]1c2nc(NC(=O)c3ccc(OC)cc3)sc2C[C@@H]2[C@](C)(CO)[C@H](O)CC[C@]21C`, the Potency was 2.66 µM (active).

Consider `O=c1c([N+](=O)[O-])cccn1Cc1ccc(F)cc1Cl`, for which the Potency is 4.73 µM (active).

As for `CC(C)CN1C(=O)c2ccccc2C(C(=O)Nc2nccs2)C12CCCC2` (centres undefined), the Potency is 8.41 µM (active).
